RAM inhibit: inhibitors of the yeast RAM network, primary screen, dse1pr::URA3 reporter, 5-FOA selection. inhibition, % at 50 µM. S. cerevisiae dse1pr::URA3 reporter, 5-FOA growth OD615, 2 d; analog-sensitive cbk1-as2 kinase mutant strain. actives 1.8% (n = 190,000). AID 868, 2007;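 active = inhibition above a set limit, 3 SD over mean compound inhibition, cut at about 8.4% in these data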;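 also: inhibition rescues growth on 5-FOA so higher OD means more RAM inhibition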
CHOP inh: inhibitors of CHOP promoter induction, primary screen, cell-based, unfolded protein response, luciferase reporter. CHO-K1 CHOP-promoter luciferase, tunicamycin-induced, 15-18 h. actives 3.8% (n = 220,000). inhibition, % at 10 µM;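 active = compounds that reduced the stress-induced luciferase reporter signal by more than about 70% of percent inhibition, limit read from the data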
L major viab: Leishmania major promastigote growth inhibition, primary screen; actives 9% (n = 200,000); AID 1063, 2008; Leishmania major promastigotes, resazurin fluorescence viability; inhibition, % at 10 µM; in the data active = inhibition above about 50%;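 also: promastigotes grown with compound for 44 hours at 28 °C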
WT yeast gro inh: growth inhibition of WT strain, primary screen, mitochondrial fusion inhibitor project, WT and mutant strains, chemical genetic. mitochondrial fusion phenotypic screen. inhibition, % at 10 µM. actives 2.1% (n = 190,000). AID 1362, 2008; in the data active = inhibition above about 58%; tested in S. cerevisiae
Large screens that a line does not name were inactive. Rows were chosen to be rich in hits. Some 13% of all compounds tested hit in one or more screens of this group.

O=C(COC(=O)c1cn(-c2ccccc2)nc1-c1ccccc1)Nc1ncc(Cl)cc1Cl	CHOP inh 77.3 (no result: RAM inhibit, L major viab, WT yeast gro inh)
Cc1c(NC(=O)COC(=O)/C=C/c2ccc(Cl)cc2)c(=O)n(-c2ccccc2)n1C	none
Cc1cc(C)c(OCC(=O)Nc2ccc3c(c2)OCO3)cc1C	L major viab 80
CSc1ccc(S(=O)(=O)NC2CCCCCC2)cc1	CHOP inh 78
COc1cc(/C=N/NC(=O)c2ccccc2)ccc1O	none
CCCOc1ccc(C(=O)ON=C2CCN(C)CC2)cc1	none
COCCOC(=O)C1=C(C)NC(=O)NC1c1ccc(-c2cc(Cl)ccc2Cl)o1 (stereo not given)	none
O=C1Nc2ccc(Br)cc2C1(O)Cc1ccccn1 (stereo not given)	none
Cc1cccc(N2CCN(C(=O)c3ccc(Cl)c(S(=O)(=O)NCc4ccco4)c3)CC2)c1C	WT yeast gro inh 74 (no result: CHOP inh)
CCSC1=N/C(=C\c2ccccc2)C(=O)N1c1ccc(OC)cc1	RAM inhibit 10
COCCNC(=O)CCC(=O)NNc1nc2ccccc2c2nc(-c3ccccc3)nn12	none
C=C(C)c1cccc(C(C)(C)NC(=O)Nc2ccc(C)cn2)c1	none
COc1cc(C(=O)O)c2ccccc2n1	none
CN1CCN(NC(=O)c2cc(S(=O)(=O)Nc3ccc(Cl)cc3)ccc2Cl)CC1	none (no result: RAM inhibit, L major viab, WT yeast gro inh)
COCn1c(-c2ccc(OC)cc2)nc2ccccc21	none
Cc1ccc(NCC(=O)Nc2cccc(S(=O)(=O)N(C)C)c2)c(Cl)c1	L major viab 75
Cn1c2ccccc2c(=O)c2c(=O)n(-c3ccccc3)c(C3CCCCC3)nc21	L major viab 64.8
Cc1ccc(CCNC(=O)CN2C(=O)COc3ccccc32)cc1	none
CCOc1nc(NCc2ccco2)nc(Nc2ccc(OC)cc2)n1	L major viab 84
CCOC(=O)c1c(-c2ccc(C)o2)csc1NC(=O)CN1CCCCC1	WT yeast gro inh 83
COc1ccc(OC)c(NC(=O)COC(=O)Cc2ccc(Br)cc2)c1	WT yeast gro inh 67
O=C(O)CCCNC(=O)c1cccc(C(=O)NCCCC(=O)O)n1	none
CCOC(=O)C1(Nc2nccs2)Sc2ccccc2NC1=O (stereo not given)	none (no result: CHOP inh)
N#CC1(Cc2ccccc2)c2ccccc2C=CN1C(=O)c1ccccc1 (stereo not given)	RAM inhibit 8.7, L major viab 82.2
COc1ccccc1NC(=O)c1ccc(CSc2ncccn2)cc1	none
COc1cccc(CN2CCN(C(=S)NCc3ccc(Cl)cc3)CC2)c1	L major viab 89, WT yeast gro inh 67
COc1ccccc1/C=C/C(=O)Oc1cccc2cccnc12	L major viab 99
CCn1c2ccccc2c2cc(NC(=O)COC(=O)c3cccc(S(=O)(=O)NC)c3)ccc21	L major viab 66
CCN(CC)c1ccc(NC(=S)NC(=O)c2cccs2)cc1	none
Fc1cccc(-c2cc3nc4c(c(N5CCC6(CC5)OCCO6)n3n2)CCCC4)c1	WT yeast gro inh 68.7
COc1cc(OC)cc(C(=O)NC(=S)NNC(=O)c2cnccn2)c1	L major viab 100
O=C(NCCc1c[nH]c2ccccc12)/C(=C/c1cccnc1)NC(=O)c1ccccc1	none
O=C(Cn1cnc2sc(-c3ccccc3)cc2c1=O)NCCc1ccccc1	CHOP inh 73
O=C(COC(=O)C1CC2C=CC1C2)Nc1ccccc1F (stereo not given)	none
CC(C)C(=O)Nc1ccc(C(=O)Nc2nnc(C(C)(C)C)s2)cc1	none
Nc1c(C(=O)c2ccccc2)sc2snc(SCC(=O)c3ccccc3)c12	none
Cc1ccc(N/C=C/C(=O)C(C)(C)C)c(O)c1	CHOP inh 86
COc1ccc(NC(=O)CC(c2ccc(F)cc2)c2ccc(OC(C)C)cc2)cc1 (stereo not given)	RAM inhibit 9.3
CCCc1cc(=O)[nH]c(SCC(=O)NN(c2ccccc2)c2ccccc2)n1	none
CC(=O)c1c(N2CCCCC2)nc(=S)n(Cc2ccccc2)c1C	none
N#Cc1cc2c(nc1SCC(=O)Nc1sc3c(c1C#N)CCC3)CCCC2	L major viab 55
CCOC(=O)c1cc(-c2ccccc2)nc2nc(N3CCCCC3)sc12	L major viab 72
CCOc1ccc(N=C2SC(C(=O)Nc3ccccc3C#N)C(N)=C2C(=O)Nc2ccc(Cl)cc2)cc1 (stereo not given)	CHOP inh 76
CCOC(=O)c1c(CN2CCN(CCO)CC2)n(C)c2cc(Br)c(OC)cc12	L major viab 54.0
CCN(CC)S(=O)(=O)c1cccc(NC(=O)/C=C/c2ccc([N+](=O)[O-])cc2)c1	none
O=C(CNC(=O)c1ccc(S(=O)(=O)N2CCCC2)cc1)N/N=C/c1ccc(Cl)cc1	L major viab 90.9
CN(/N=C/c1ccncc1)C1=NS(=O)(=O)c2ccccc21	none
CNS(=O)(=O)c1ccc(N=Cc2c(C)[nH]n(-c3ccc(C)cc3C)c2=O)cc1	none
Cc1cccc(CSc2ncnc3ccccc23)c1	CHOP inh 73
CCC(Sc1nc2c(cnn2-c2ccc(Cl)cc2)c(=O)[nH]1)C(=O)OC (stereo not given)	none
CCOC1(/N=C(\C)NS(=O)(=O)c2ccc(Cl)cc2)C(C)=CC(=O)C=C1C	none
C[C@]12CC[C@@H]3c4ccc(O)cc4CC[C@H]3[C@@H]1CCC2=O	none
CCOC(=O)C(C)/C(C)=N\Nc1ccc([N+](=O)[O-])cc1[N+](=O)[O-] (stereo not given)	none
C=CCN1C(=O)C(CC(=O)Nc2ccccc2)SC1=Nc1ccc(S(N)(=O)=O)cc1 (stereo not given)	none
O=c1c2ccccc2nc(-c2ccccc2)n1CCCN1CCOCC1	none
NNC(=O)c1ccc2nc(-c3ccc(Br)cc3)cn2c1	L major viab 54, WT yeast gro inh 71
Cc1ccccc1NS(=O)(=O)c1cc(C(=O)N2CCc3ccccc3C2)ccc1C	L major viab 88, WT yeast gro inh 81
Cc1c(C(=O)Nc2ccc3c4c(cccc24)CC3)cccc1[N+](=O)[O-]	none
O=C(Nc1nc2cc3c(cc2s1)OCCO3)c1cccc(N2C(=O)CCC2=O)c1	L major viab 55
Cc1ccc(C(C(=O)NC(C)(C)C)N(CC2CCCO2)C(=O)Cn2nnc(-c3ccc(C)o3)n2)cc1 (stereo not given)	L major viab 54
O=C(Cn1nnc(-c2cccc(C(F)(F)F)c2)n1)NC(=O)NCc1ccco1	CHOP inh 90.1
COC(=O)c1c(NC(NC(=O)CC(C)C)C(Cl)(Cl)Cl)sc2c1CCC2 (stereo not given)	CHOP inh 91
COc1cc(C(=O)N[C@H](C(=O)Nc2nnc(C3CC3)s2)C(C)C)cc(OC)c1OC	none (no result: RAM inhibit, L major viab, WT yeast gro inh)
CCOC(=O)C1(Cc2cccc(F)c2)CCN(Cc2cn(CC)nc2C)CC1	L major viab 71
Fc1ccc(Nc2nc(-c3ccncc3)nc3ccccc23)cc1	CHOP inh 90
Cc1cc(N2CCN(C(=O)c3ccco3)CC2)n2nc(-c3cccc(Cl)c3)cc2n1	CHOP inh 96
CN1CCN(S(=O)(=O)c2ccc(-c3ccccc3)cc2)CC1	L major viab 86.2
COc1ccccc1/C=C/C(=O)NCC(=O)n1nc(C)cc1C	none (no result: RAM inhibit, L major viab, WT yeast gro inh)
C=CCNCCCCOc1ccc(Br)cc1C	L major viab 99
N#CC(c1ccccc1)c1ccc(C(=O)c2ccc(F)cc2)cc1 (stereo not given)	L major viab 60

Source: PubChem BioAssay
